For 15 sequences, sensor-assay potency score (higher = more potent) results are on record in the OligoGym collection.
Also: reference of the scale not given here.

The target in the first assay is C14orf149. Description: pooled miR-30 sensor sort-seq; sequence = guide strand. The following applies: shRNA.
TATAAGCATCTTTTCCATCTGT registered a sensor-assay potency score (higher = more potent) of 0.316.
Still for that read-out and setting: the same measure for TAAACTGAGCTTTCACTGCCTC: -0.0059; for ATGTCCAGGAACATCCACCATG: -1.62.

For a further assay, the target named is C14orf181. The assay is described as above. The following applies: shRNA.
TTCGGTTTTGTGCAAGGGGGAA gave a sensor-assay potency score (higher = more potent) of -0.823.
Take TTAGCTTGGAGGTGGTGGTGGG: the sensor-assay potency score (higher = more potent) was -0.365.
The sequence TGCACTGCCGCTTCCGACCGGG displayed a sensor-assay potency score (higher = more potent) of -0.747.
AAAGTGAAAGTCTTCGGAGTGA had a sensor-assay potency score (higher = more potent) of 0.018.
On to TAACCCTTCGCTGACCCGGCGT, for which the sensor-assay potency score (higher = more potent) is -0.821.
In the case of TTCGGAGTGAAGGAGGCGCTGC, the sensor-assay potency score (higher = more potent) is -1.09.
Still for that read-out and setting: with TAGCTTGGAGGTGGTGGTGGGG the figure was -0.69; with TTCGCCTGGAGCGCGTCCCTTC, -1.3; with TATTTTAGCTTGGAGGTGGTGG, -0.309.
The same measure, in the same setting: with TTTAGCTTGGAGGTGGTGGTGG the figure was 0.0381; with AAAGTCTTCGGAGTGAAGGAGG, -0.89; with AGGTATTTTAGCTTGGAGGTGG, -1.31.
